# SMN2 splice up = enhancers of SMN2 splice variant expression | HEK293 SMN2-luciferase splicing reporter, luminescence, 30-36 h | Potency, µM (highest dose often 46.1 µM), without a hit: top-dose activity change, positive = activation, usual class: activators | hit rate 2.8% among 210,000 | AID 1458; note: % of control where 0% means no effect; nearly all actives have a fitted effect of over 55% in size
#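 HEK293 cells carry an SMN2 minigene-luciferase reporter in which exon 7 inclusion puts luciferase in frame. Cells were seeded at 2000 cells/well, attached for 10-12 hours, then exposed to compounds for 30-36 hours at 37C before ONE-Glo luminescence.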
# NPC1 prom act = activates the NPC1 promoter. Huh7 NPC1 promoter luciferase reporter, 24 h. Potency, µM (top dose mostly 9.22 µM), inactives show top-dose activation, hits mostly activators. hit rate 2.4% among 320,000. AID 485313; note: % of control where 0% means no effect; nearly all actives have a fitted effect of over 60% in size
#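 Huh7 cells stably carrying NPC1 promoter–luciferase, plated in Opti-MEM with 10% FBS for 2 h, were exposed to compound in DMSO for 24 h at 37 °C; luciferase reagent was added for 10 min and luminescence read.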
# ELG1 genotoxic = induces genotoxicity in HEK293T cells with luciferase-tagged ELG1; hit rate 1.3% among 330,000; Potency, µM (doses to about 46 µM), for inactives: at the highest dose activity change, positive = activation, usual class: activators; HEK293T ELG1-luciferase reporter, luminescence, 16 h; note: % of control where 0% means no effect; nearly all actives have a fitted effect of over 60% in size
#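 DMSO vehicle served as control against compound-treated ELG1-luciferase HEK293T cells; exposure lasted 16 hr at 37 °C and 5% CO2, followed by ONE-Glo luminescence detection after 30 min.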
# Rab9 prom act = activators of Rab9 promoter. Huh7 Rab9 promoter-luciferase reporter, luminescence, 24 h. hit rate 2.8% among 320,000. AID 485297. Potency, µM (top dose mostly 9.22 µM), for inactives: at the highest dose activation, negative = inhibition, hits mostly activators; note: % of control where 0% means no effect; nearly all actives have a fitted effect of over 60% in size
#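 Luminescence read-out: Huh7 cells stably expressing Rab9-luciferase, treated 24 h with compound at 37 °C, then lysed with luciferase reagent for 10 min at ambient before reading.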
# FLuc modulator = inhibits or activates purified firefly luciferase, miR-21 counter-screen | P08659 | hit rate 6.9% among 360,000 | Potency, µM (titrated, usually from 57.5 µM), for the others: top-dose activity change, negative = inhibition, actives largely listed as inhibitors | purified FLuc, Km substrates, luminescence inhibition;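 note: plate controls were vehicle for no effect and reference inhibitor for full effect; nearly all actives have a fitted effect of over 55% in size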
# Target sequence (P08659 whole entry, looked up): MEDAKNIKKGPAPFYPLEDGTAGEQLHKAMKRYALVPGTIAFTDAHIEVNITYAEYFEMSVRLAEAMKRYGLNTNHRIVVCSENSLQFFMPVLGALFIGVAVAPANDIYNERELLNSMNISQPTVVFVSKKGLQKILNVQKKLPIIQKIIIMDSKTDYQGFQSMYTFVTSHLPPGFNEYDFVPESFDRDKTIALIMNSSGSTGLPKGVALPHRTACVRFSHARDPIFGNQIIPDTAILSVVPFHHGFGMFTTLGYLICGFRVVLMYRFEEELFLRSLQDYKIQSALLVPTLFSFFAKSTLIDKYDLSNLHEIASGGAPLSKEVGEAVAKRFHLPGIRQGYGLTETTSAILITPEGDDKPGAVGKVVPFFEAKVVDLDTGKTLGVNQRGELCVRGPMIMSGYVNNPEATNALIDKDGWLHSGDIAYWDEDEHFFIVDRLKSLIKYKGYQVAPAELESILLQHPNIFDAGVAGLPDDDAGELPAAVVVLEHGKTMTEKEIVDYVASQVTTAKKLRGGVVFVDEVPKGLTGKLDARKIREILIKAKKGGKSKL
#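 Purified P. pyralis luciferase (10nM final) with 10uM D-luciferin and 10uM ATP (Km levels) in 50mM Tris acetate pH 7.5, 10mM Mg acetate, 0.01% Tween-20, 0.05% BSA; qHTS 6-point titration, ~60 µM downward; luminescence read.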
# ELG1 DNA repair = ELG1-dependent DNA repair inhibition | HEK293T ELG1-luciferase reporter, luminescence, 16 h; DNA damage induced by 5-fluorouridine | Potency, µM (doses to about 46.1 µM), for inactives: at the highest dose activity change, negative = inhibition, actives largely listed as inhibitors | hit rate 2.3% among 330,000 | AID 504467; note: % is set by controls: 0 for no effect and ±100 for the full control effect; nearly all actives have a fitted effect of over 55% in size
#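 Cells (2,000 per well) received 5-fluorouridine plus test compound or DMSO and were incubated 16 hr at 37 °C, 5% CO2. Luciferase activity was read by luminescence 30 min after ONE-Glo addition; signal suppression marked inhibition of damage-induced ELG1 function.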
# * = called active by the depositor; ? = inconclusive; . = not tested or not shown; [ ] = another dose, or the depositor's remark. Compounds with a hit are over-represented: about 9.4% of the library has one in this group of screens. Calls come from the whole dose curve; as a rule, active = well fitted curve in the direction sought with a large enough effect; inconclusive = small, poorly fitted or top-dose-only effect, or another doubt; inactive = no such curve, though single readings can be large; an effect the other way counts as inactive or inconclusive. Potency is the fitted concentration of half-maximal effect.
SMILES,SMN2 splice up,NPC1 prom act,ELG1 genotoxic,Rab9 prom act,FLuc modulator,ELG1 DNA repair
COC(=O)c1ccc(/C=N/Nc2nc3ccccc3[nH]2)cc1,?,3.16µM*,20.6µM*,3.16µM*,8.49µM*,?
O=C1/C(=C/c2ccc([N+](=O)[O-])cc2)CCc2ccccc21,.,27.7%,7.3µM*,?,0.151µM*,?
CC1CCn2c(nc3cc(C(=O)NCCc4ccccc4)ccc32)C1 (centres undefined),.,.,.,.,9.53µM*,.
CCN(CC)c1nc2c(S(=O)(=O)c3ccccc3)nnn2c2ccc(Cl)cc12,-5.0%,.,.,.,-8.1%,.
CCCc1cc(C(=O)O)c2ccccc2n1,-2.2%,8.9%,6.3%,6.9%,-1.0%,12.8%
O=C(NNC(=O)c1cc(-c2cccnc2)nc2ccccc12)Nc1ccc(Cl)cc1,-2.7%,12.8%,-7.8%,26.5%,23.9µM*,?
CC(C)c1ccc(/C=N/NC(=O)CC(=O)NCc2ccccc2)cc1,29.7%,-7.8%,5.0%,-3.3%,?,14.0%
CCN(CC)S(=O)(=O)c1ccc(C(=O)Nc2cccc(C)c2)cc1,17.5%,2.5%,5.1%,-2.4%,?,?
COc1cc(NC(=O)C2CC(c3cccc(OC)c3OC)=NO2)cc(OC)c1OC (centres undefined),-28.8%,-14.1%,-9.6%,-12.5%,0.4%,11.6µM*
Fc1ccccc1/C=N/Nc1ncnc2ccccc12,11.2µM*,14.8%,?,3.16µM*,1.69µM*,?
COc1ccc(-n2c(=O)[nH]c3cc(C(=O)NCCc4ccccc4)ccc3c2=O)cc1OC,2.8%,-6.8%,-9.4%,0.0%[1.84 µM],-2.1%,20.6µM*
Cc1cc(NC(=O)Nc2ccccc2F)ccc1Br,.,1.41µM*,?,1.26µM*,2.39µM*,?
CCCCCN=C(C)c1c(O)c2ccccc2oc1=O,.,?,?,?,16.9µM*,?
COc1cc(/C=C/C(=O)c2ccc(NS(=O)(=O)c3ccc(C)cc3)cc2)cc(OC)c1O,-100.1%,-4.4%,-8.5%,-5.2%,-3.3%,10.3µM*
Cc1ccc(C(=O)Nc2ccc(F)cc2)o1,9.2%,22.7%,12.9%,25.6%,?,?
CC(=O)c1ccc(N=Cc2c(O)n(-c3cc(Cl)ccc3N3CCOCC3)c(=O)c3ccccc23)cc1,24.6%,-4.3%,-0.9%,-12.1%,-13.6%,7.31µM*
COc1ccc(CCNc2ncnc3cc(OC)c(OC)cc23)cc1OC,-50.7%,-16.1%,-27.3%,-3.9%,-4.3%,8.2µM*
CCOc1ccc(N/C(C)=C\C(=O)c2ccc3c(c2)OCCO3)cc1,.,2.51µM*,12.4%,1.12µM*,3.79µM*,?
CC(=O)Nc1ccccc1C=C1c2ccccc2-c2ccccc21,5.8%[9.22 µM],.,.,.,.,.
COc1ccc(CCNc2nc(=S)[nH]c3cc(OC)c(OC)cc23)cc1OC,.,-12.9%,-6.6%,-13.1%,-0.9%,-3.5%
S=C(NCCc1ccccc1)N/N=C/C1CCCCC1,11.8%,19.5%,6.2%,14.6%,?,27.7%
Cc1ccnc(NC(=O)CCC(=O)N(CC(=O)NCCc2ccccc2)Cc2ccco2)c1,5.8%,0.0%,-0.8%,-2.4%,-1.5%,8.1%
CC(C)SCCCOc1ccc(C(C)(C)C)cc1,9.5%,0.2%,7.9%,-1.7%,19µM*,?
COC(=O)c1ccc(Nc2nc(-c3ccc(C)cc3)nc3ccccc23)cc1,5.6%,.,.,.,?,.
COc1cccc(C2=Nc3cccc4cccc(c34)N2)c1,1.3%,?,1.9%,18.1%,12µM*,-0.8%
CCC(C)NC(=O)Cn1c(COc2ccc(Cl)cc2Cl)nc2ccccc21 (centres undefined),22.4µM*,23.8%,?,?,6.01µM*,?
Cc1ccc(C)c(NC(=O)CC2NCCNC2=O)c1 (centres undefined),3.9%,.,.,.,-0.8%,.
COc1cccc(-n2c(=O)c3c(C)c(C)sc3n(CC(=O)Nc3ccccc3OC)c2=O)c1,-6.3%,.,.,.,-0.5%,.

# Screening results: PubChem, National Center for Advancing Translational Sciences (NCATS)
